Some test systems named below: NCI-H226 lung; NCI-H322M lung; HOP-62 NSCLC; NCI-H460 lung; HOP-92 NSCLC; NCI-H522 lung; A549/ATCC NSCLC; 786-0 renal; COLO 205 colon; DU-145 prostate; K-562 leukemia; MALME-3M melanoma; MDA-MB-231 breast; RXF 393 renal; SF-268 CNS; SF-295 CNS; SF-539 CNS; UACC-257 melanoma; M14 melanoma.
Holding throughout (experiment): NCI-60 one-dose screen, 48 h (100 = growth as untreated, 0 = no growth, -100 = all killed)
Common to all, as to details: 10 µM unless noted

Compounds without any hit were thinned out: in the full panel of roughly 83,000, 20% have a hit.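 In brief: 96-well plates, 48 h treatment, single concentration, percent growth endpoint.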 Values without a mark were called inactive. The source made the active and inactive calls. Rule for the calls: active = growth percent below 10; inactive = the rest.

For the compound `O=C(c1cc2cc(OCCCN3CCC3)ccc2[nH]1)N1C[C@@H](CCl)c2c1cc(OCc1ccccc1)c1ccccc21`, the growth is -4.57% (active) in the assay on NCI-H226 lung; -23.5% (active) with NCI-H322M lung; -44% (active) with HOP-62 NSCLC; -60.1% (active) in the assay on NCI-H460 lung; -18.7% (active) in the assay with HOP-92 NSCLC; -70.1% (active) with NCI-H522 lung. Further, the growth in the assay with A549/ATCC NSCLC is -18.5% (active); with 786-0 renal, -86.1% (active); in the assay with COLO 205 colon it was -84.5% (active); in the assay with DU-145 prostate, -29.5% (active); in the assay with K-562 leukemia it was 0.535% (active); with MALME-3M melanoma it was -73.9% (active). The growth in the assay with MDA-MB-231 breast was -41.4% (active); with RXF 393 renal it was -80.8% (active); in the assay on SF-268 CNS, 0.226% (active); in the assay with SF-295 CNS, -4.45% (active); in the assay on SF-539 CNS, -79.8% (active); in the assay on UACC-257 melanoma, -23.1% (active). The growth in the assay with M14 melanoma was -79.3% (active).
With `O=C(CSc1nc2ccccc2c(=O)[nH]1)NNC(=O)c1ccccc1Cl`, the growth with NCI-H322M lung is 116%; in the assay on HOP-62 NSCLC it was 115%; with NCI-H460 lung, 106%; in the assay on HOP-92 NSCLC, 100%; in the assay with NCI-H522 lung it was 104%; in the assay on A549/ATCC NSCLC it was 92.3%. In addition, the growth with 786-0 renal was 97.1%; in the assay on COLO 205 colon, 124%; with DU-145 prostate, 110%; in the assay with K-562 leukemia it was 103%; in the assay on MALME-3M melanoma, 105%; in the assay on MDA-MB-231 breast it was 99.8%. The growth in the assay on RXF 393 renal is 117%; with SF-268 CNS, 106%; with SF-295 CNS, 112%; in the assay on SF-539 CNS it was 96.5%; with UACC-257 melanoma it was 95%; in the assay on M14 melanoma, 110%.
For `CN1CCN(CCS(=O)(=O)Nc2cc(-c3ccc4ncnc(Nc5ccc(F)c(Cl)c5)c4c3)cnc2Cl)CC1`, the growth was 48.9% with NCI-H226 lung; -15.5% (active) in the assay with NCI-H322M lung; 54.7% with NCI-H460 lung; -10.2% (active) in the assay with HOP-92 NSCLC; 10.1% in the assay with NCI-H522 lung; 55.6% in the assay on A549/ATCC NSCLC. Also, the growth was 19.4% in the assay with 786-0 renal; -31.9% (active) with COLO 205 colon; 14.8% with DU-145 prostate; 20.2% with K-562 leukemia; -90.5% (active) with MALME-3M melanoma; -41.3% (active) with MDA-MB-231 breast. The growth with RXF 393 renal is -1.07% (active); with SF-268 CNS it was 40.8%; in the assay with SF-295 CNS it was 7.8% (active); in the assay on SF-539 CNS, -8.6% (active); in the assay with UACC-257 melanoma, 18.2%; in the assay with M14 melanoma it was 20.9%.
Take `CCC(=O)c1cc(C(=O)OC)c2ccc3c4ccccc4ccc3n12`: the growth with NCI-H226 lung was 50.4%; in the assay with NCI-H322M lung it was 93.5%; in the assay on HOP-62 NSCLC, 65.4%; in the assay on NCI-H460 lung it was 26.1%; in the assay with HOP-92 NSCLC, 88.7%; with NCI-H522 lung, 102%. The growth was 67.9% with A549/ATCC NSCLC; 66.8% in the assay with 786-0 renal; 80.5% in the assay with COLO 205 colon; 93.5% in the assay on DU-145 prostate; 91.5% with K-562 leukemia; 71.9% with MALME-3M melanoma. In addition, the growth was 69.9% with MDA-MB-231 breast; 82.1% with RXF 393 renal; 89.3% with SF-268 CNS; 77.6% in the assay with SF-295 CNS; 88.2% with SF-539 CNS; 99.7% with UACC-257 melanoma. Further, the growth in the assay on M14 melanoma is 105%.
Consider `O=C(Nc1ccc(-c2ccc3c(c2)NC(=O)/C3=C\c2ccc[nH]2)cc1)Nc1ccc(Cl)c(Cl)c1`, for which the growth with NCI-H226 lung was 78.1%; in the assay on NCI-H322M lung it was 73.4%; in the assay on HOP-62 NSCLC it was 61.9%; in the assay with NCI-H460 lung, 17.4%; with HOP-92 NSCLC, 88.5%; with NCI-H522 lung it was 63%. For the same compound, the growth in the assay on A549/ATCC NSCLC is 62%; in the assay on 786-0 renal it was 35.9%; in the assay on COLO 205 colon, 58%; in the assay on DU-145 prostate, 54.3%; in the assay with K-562 leukemia, 39%; in the assay on MALME-3M melanoma it was 68.7%. The growth was 71.5% with MDA-MB-231 breast; -1.35% (active) in the assay on RXF 393 renal; 48.9% in the assay on SF-268 CNS; 23.3% in the assay on SF-295 CNS; -48.9% (active) with SF-539 CNS; 76% in the assay with UACC-257 melanoma. Moreover, the growth in the assay on M14 melanoma is 59.3%.
On to `S=C(Nc1ccc(OCc2nc3ccc(Cl)cc3[nH]2)cc1)NC1CCCCC1`, for which the growth in the assay on NCI-H226 lung was -1.48% (active); in the assay on NCI-H322M lung it was 9.78% (active); in the assay with HOP-62 NSCLC it was -20.7% (active); with NCI-H460 lung it was -21.5% (active); in the assay on HOP-92 NSCLC, -4.42% (active); in the assay on NCI-H522 lung, -21.4% (active). For the same compound, the growth is 15.6% with A549/ATCC NSCLC; -20.6% (active) with 786-0 renal; -68.4% (active) in the assay with COLO 205 colon; 7.09% (active) in the assay with DU-145 prostate; 5.65% (active) with K-562 leukemia; -21.6% (active) with MALME-3M melanoma. Moreover, the growth is -76.3% (active) in the assay on MDA-MB-231 breast; -52.3% (active) with RXF 393 renal; 5.6% (active) with SF-268 CNS; -15.9% (active) in the assay with SF-295 CNS; -79.3% (active) with SF-539 CNS; 33.3% in the assay on UACC-257 melanoma. Besides, the growth in the assay with M14 melanoma was -37.2% (active).
Consider `CCCCCCCCc1ccc(C(=O)Nc2ccc(C)c(OP(=O)(O)O)c2)cc1`, for which the growth in the assay on NCI-H226 lung was 102%; in the assay on NCI-H322M lung it was 111%; in the assay with HOP-62 NSCLC, 104%; with NCI-H460 lung it was 110%; with HOP-92 NSCLC, 42%; in the assay on NCI-H522 lung, 82.1%. Moreover, the growth with A549/ATCC NSCLC was 105%; in the assay on 786-0 renal it was 83.6%; in the assay on COLO 205 colon it was 126%; with DU-145 prostate, 101%; with K-562 leukemia, 87%; in the assay with MALME-3M melanoma, 102%. For the same compound, the growth is 97.3% in the assay with MDA-MB-231 breast; 113% in the assay with RXF 393 renal; 83.1% with SF-268 CNS; 91.2% with SF-295 CNS; 93.4% in the assay with SF-539 CNS; 102% in the assay with UACC-257 melanoma. Further, the growth in the assay on M14 melanoma was 106%.
Consider `COc1ccc(NC(=O)Cn2c(/C=C/c3cccc(OC)c3)nc3ccccc3c2=O)cc1`, for which the growth is 1.28% (active) in the assay on NCI-H226 lung; 42.3% in the assay on NCI-H322M lung; -11.5% (active) in the assay on HOP-62 NSCLC; 15.2% in the assay on NCI-H460 lung; 3.74% (active) in the assay on HOP-92 NSCLC; 27.3% with NCI-H522 lung. Also, the growth with A549/ATCC NSCLC is 12.8%; in the assay with 786-0 renal, -70.7% (active); in the assay with COLO 205 colon, 71.6%; with DU-145 prostate, 74.3%; with K-562 leukemia, 84%; with MALME-3M melanoma, 62.7%. The growth was -30.3% (active) with MDA-MB-231 breast; -31.9% (active) in the assay with RXF 393 renal; 66.1% in the assay with SF-268 CNS; 34.6% with SF-295 CNS; -45.7% (active) in the assay with SF-539 CNS; 81.1% with UACC-257 melanoma. For the same compound, the growth in the assay with M14 melanoma is 61.2%.

The values above are taken from PubChem BioAssay (NCI).
